Test results taken from PubChem BioAssay (NCI).
The panel holds about 83,000 compounds, 20% with a hit somewhere; the sample as a whole holds those more often.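 Plates (96-well) were seeded with cells, treated with compound at one concentration, and incubated for 48 hours before percent growth was determined.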 Unmarked numbers belong to inactive results. The source made the active and inactive calls. How the source made its calls: active means growth percent below 10; inactive means the rest.

Legend:
Assay in all cases: NCI-60 one-dose screen, 48 h (100 = growth as untreated, 0 = no growth, -100 = all killed)
Details in all cases: 10 µM unless noted
NCI-H23 lung = tested on: NCI-H23 lung
NCI-H322M lung = tested on: NCI-H322M lung
HOP-62 NSCLC = tested on: HOP-62 NSCLC
NCI-H460 lung = tested on: NCI-H460 lung
HOP-92 NSCLC = tested on: HOP-92 NSCLC
NCI-H522 lung = tested on: NCI-H522 lung
A549/ATCC NSCLC = tested on: A549/ATCC NSCLC
786-0 renal = tested on: 786-0 renal
COLO 205 colon = tested on: COLO 205 colon
DU-145 prostate = tested on: DU-145 prostate

SMILES: COc1ccccc1CNC(=O)C1c2ccccc2C(=O)N(CC(C)C)C1c1cccs1 (configuration not stated)
- growth (NCI-H23 lung): 76.6%
- growth (NCI-H322M lung): 69.8%
- growth (HOP-62 NSCLC): 62.6%
- growth (NCI-H460 lung): 55.6%
- growth (HOP-92 NSCLC): 76%
- growth (NCI-H522 lung): 41%
- growth (A549/ATCC NSCLC): 60.7%
- growth (786-0 renal): 75.1%
- growth (COLO 205 colon): 46.1%
- growth (DU-145 prostate): 71.2%

SMILES: O=C(O)CCCN1C(=O)C2C3CCC(C3)C2C1=O (configuration not stated)
- growth (NCI-H23 lung): 101%
- growth (NCI-H322M lung): 107%
- growth (HOP-62 NSCLC): 109%
- growth (NCI-H460 lung): 116%
- growth (HOP-92 NSCLC): 107%
- growth (NCI-H522 lung): 88%
- growth (A549/ATCC NSCLC): 104%
- growth (786-0 renal): 106%
- growth (COLO 205 colon): 119%
- growth (DU-145 prostate): 115%

SMILES: O=C1C(=O)c2c(ccc3ccccc23)-c2ccccc21
- growth (NCI-H23 lung): -48.4% (active)
- growth (NCI-H322M lung): 50.5%
- growth (HOP-62 NSCLC): 9.44% (active)
- growth (NCI-H460 lung): 3.58% (active)
- growth (HOP-92 NSCLC): -20.6% (active)
- growth (NCI-H522 lung): -77.4% (active)
- growth (A549/ATCC NSCLC): 24.1%
- growth (786-0 renal): -6.68% (active)
- growth (COLO 205 colon): 52%

SMILES: O=c1oc2ccc(I)cc2c(=O)n1-c1ccc(Br)cc1F
- growth (NCI-H23 lung): 5.56% (active)
- growth (NCI-H322M lung): 5.24% (active)
- growth (HOP-62 NSCLC): -11.7% (active)
- growth (NCI-H460 lung): 2.84% (active)
- growth (HOP-92 NSCLC): -11.7% (active)
- growth (NCI-H522 lung): -10% (active)
- growth (A549/ATCC NSCLC): 7.12% (active)
- growth (786-0 renal): 4.56% (active)
- growth (COLO 205 colon): 50.3%
- growth (DU-145 prostate): 16.6%

SMILES: N[C@@H](CC/[N+]([O-])=N/O)C(=O)O
- growth (NCI-H23 lung): 97.2%
- growth (NCI-H322M lung): 103%
- growth (HOP-62 NSCLC): 101%
- growth (NCI-H460 lung): 97.9%
- growth (HOP-92 NSCLC): 107%
- growth (NCI-H522 lung): 95.7%
- growth (A549/ATCC NSCLC): 102%
- growth (786-0 renal): 104%
- growth (COLO 205 colon): 104%
- growth (DU-145 prostate): 97.8%

SMILES: O=c1oc2ccc(I)cc2c(=O)n1-c1ccc(F)cc1F
- growth (NCI-H23 lung): 6.34% (active)
- growth (NCI-H322M lung): 9.77% (active)
- growth (HOP-62 NSCLC): 2.25% (active)
- growth (NCI-H460 lung): 6.35% (active)
- growth (HOP-92 NSCLC): -29.9% (active)
- growth (NCI-H522 lung): -7.49% (active)
- growth (A549/ATCC NSCLC): 6.11% (active)
- growth (786-0 renal): 21.3%
- growth (COLO 205 colon): 104%
- growth (DU-145 prostate): 15.5%

SMILES: COc1ccccc1N1C(=N)S/C(=C\c2ccc(OCc3ccccc3F)cc2)C1=O
- growth (NCI-H23 lung): 79.8%
- growth (NCI-H322M lung): 81.6%
- growth (HOP-62 NSCLC): 98.8%
- growth (NCI-H460 lung): 77.4%
- growth (HOP-92 NSCLC): 81.1%
- growth (NCI-H522 lung): 65.7%
- growth (A549/ATCC NSCLC): 80.3%
- growth (786-0 renal): 87.9%
- growth (COLO 205 colon): 112%
- growth (DU-145 prostate): 102%

SMILES: COc1cc(/C=C2\CN(C)C/C(=C\c3cc(CN4CCCC4)c(O)c(OC)c3)C2=O)cc(CN2CCCC2)c1O
- growth (NCI-H23 lung): 52.2%
- growth (NCI-H322M lung): 84.7%
- growth (HOP-62 NSCLC): 82%
- growth (NCI-H460 lung): 34.1%
- growth (HOP-92 NSCLC): 66.8%
- growth (NCI-H522 lung): 34.7%
- growth (A549/ATCC NSCLC): 85.6%
- growth (786-0 renal): 72.2%
- growth (COLO 205 colon): 49%
- growth (DU-145 prostate): 60.8%

SMILES: CC(=O)SC1CC(=O)C=C2CCC3C4CCC(=O)OC4(C)CCC3C21C (configuration not stated)
- growth (NCI-H23 lung): 111%
- growth (NCI-H322M lung): 120%
- growth (HOP-62 NSCLC): 106%
- growth (NCI-H460 lung): 115%
- growth (HOP-92 NSCLC): 97.6%
- growth (NCI-H522 lung): 92.7%
- growth (A549/ATCC NSCLC): 105%
- growth (786-0 renal): 101%
- growth (COLO 205 colon): 116%
- growth (DU-145 prostate): 116%

SMILES: O=c1oc2ccc(F)cc2c(=O)n1-c1ccc(F)cc1F
- growth (NCI-H23 lung): 11.4%
- growth (NCI-H322M lung): 36.7%
- growth (HOP-62 NSCLC): 30.5%
- growth (NCI-H460 lung): 14.7%
- growth (HOP-92 NSCLC): -29% (active)
- growth (NCI-H522 lung): -8.1% (active)
- growth (A549/ATCC NSCLC): 15.2%
- growth (786-0 renal): 73.1%
- growth (COLO 205 colon): 93.9%
- growth (DU-145 prostate): 28.3%

SMILES: Cc1ccc(C)c(-c2csc(Nc3ccc(C)c(C)c3)n2)c1
- growth (NCI-H23 lung): 57%
- growth (NCI-H322M lung): 91.1%
- growth (HOP-62 NSCLC): 62.3%
- growth (NCI-H460 lung): 38.5%
- growth (HOP-92 NSCLC): 27.1%
- growth (NCI-H522 lung): 65.3%
- growth (A549/ATCC NSCLC): 43.6%
- growth (786-0 renal): 65.9%
- growth (COLO 205 colon): -54.6% (active)

SMILES: O=C1c2ccc3c4c(ccc(c24)C(=O)N1CCCCO)C(=O)N(CCCCO)C3=O
- growth (NCI-H23 lung): 80.5%
- growth (NCI-H322M lung): 90.9%
- growth (HOP-62 NSCLC): 83.9%
- growth (NCI-H460 lung): 89.6%
- growth (HOP-92 NSCLC): 16%
- growth (NCI-H522 lung): -13.4% (active)
- growth (A549/ATCC NSCLC): 45.6%
- growth (786-0 renal): 67.8%
- growth (COLO 205 colon): 5.81% (active)

SMILES: O=C(Nc1ccc(N2CCNCC2)cc1)c1[nH]ncc1Nc1cc(Oc2ccccc2)ncn1
- growth (NCI-H23 lung): 20.6%
- growth (NCI-H322M lung): -5.19% (active)
- growth (HOP-62 NSCLC): 3.29% (active)
- growth (NCI-H460 lung): -47.1% (active)
- growth (HOP-92 NSCLC): -21% (active)
- growth (NCI-H522 lung): 8.05% (active)
- growth (A549/ATCC NSCLC): -49.8% (active)
- growth (786-0 renal): 2.25% (active)
- growth (COLO 205 colon): -49.1% (active)
- growth (DU-145 prostate): 15.9%

SMILES: O=C1Nc2ccccc2/C1=C/c1cccs1
- growth (NCI-H23 lung): 92.5%
- growth (NCI-H322M lung): 84.6%
- growth (HOP-62 NSCLC): 83.5%
- growth (NCI-H460 lung): 92.5%
- growth (HOP-92 NSCLC): 75.3%
- growth (NCI-H522 lung): 95.2%
- growth (A549/ATCC NSCLC): 95.2%
- growth (786-0 renal): 94.1%
- growth (COLO 205 colon): 107%
- growth (DU-145 prostate): 103%
